Measured values as given in PubChem BioAssay (NCI).
About 79,000 compounds went through this panel and 15% of them were active in at least one assay; those are over-represented in the sample as a whole. Activity calls are given as the source filed them. Rule as the data show it: active = growth inhibition above about 70%; inactive = the rest. *1 amine or outer side, *2 acyl side, *3 side chain or, on linkers, in order; H or OH if unused. Where a SMILES comes first, the peptide text is derived from it. [ ]: non-standard residue; d: D form. X12 = NC(N)=NCC(O)CC(N[*:1])C(=O)[*:2]; Orn = NCCC[CH](N)C(=O)O

Key:
[1] = NCI Yeast Anticancer Drug Screen. Data for the rad50 strain (AID 155);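 also: 0% = growth of vehicle-only cultures of the same strain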; conditions: S. cerevisiae rad50 strain growth inhibition; at 50.0 µM; hits give high values
In short: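 Relative growth inhibition (compound vs vehicle) was measured in yeast with a defined repair-gene alteration.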

[2] = NCI Yeast Anticancer Drug Screen. Data for the mec2-1 strain (AID 157); conditions: S. cerevisiae mec2-1 strain, at 50.0 µM, hits give high values
In short: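 Compounds were applied to mec2-1 yeast cells. Their growth was then compared with that of vehicle-treated cultures to give growth inhibition.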

[3] = NCI Yeast Anticancer Drug Screen. Data for the sgs1 mgt1 strain (AID 161);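 also: 0% = growth of cultures given vehicle only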; conditions: S. cerevisiae sgs1 mgt1 strain, at 50.0 µM, hits give high values
In short: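 Yeast cells carrying a defined DNA-repair defect were exposed to test compounds. Growth inhibition was measured relative to vehicle-treated controls.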

[4] = NCI Yeast Anticancer Drug Screen. Data for the cln2 rad14 strain (AID 165);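 also: 0% = growth equal to vehicle treated cultures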; conditions: S. cerevisiae cln2 rad14 strain, at 50.0 µM, hits give high values
In short: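 Strain: cln2 rad14 yeast, altered in cell cycle control and DNA damage repair. Read-out: growth inhibition vs vehicle.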

[5] = NCI Yeast Anticancer Drug Screen. Data for the bub3 strain (AID 167); conditions: S. cerevisiae bub3 mutant strain, at 50.0 µM, hits give high values
In short: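 Screening used yeast with an engineered genetic alteration affecting cell cycle control. Compound-exposed cultures were compared with vehicle cultures, and reduced growth was taken as inhibition.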

[6] = NCI Yeast Anticancer Drug Screen. Data for the mlh1 rad18 strain (AID 175); conditions: S. cerevisiae mlh1 rad18 strain growth inhibition; at 50.0 µM; hits give high values
In short: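 A repair-deficient yeast strain is exposed to test compound, and growth is scored relative to vehicle-treated controls.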

Measured: growth inhibition

[N-]=[N+]=NC1CCOC(n2cnc3c(N)ncnc32)C1O (stereo unspecified)
inactive: [1] -2.05% | [2] -3.95% | [3] 5.55% | [4] -33.5% | [5] -4.6% | [6] 1.85%

O=c1[nH]nc(-c2ccccc2)n1-c1ccncc1
inactive: [1] -4.65% | [2] 0.3% | [3] -6.45% | [4] -4.65% | [5] 12.7% | [6] 0.65%

NC(N)=NS(=O)(=O)c1ccc(N)cc1
inactive: [1] 45% | [2] 23.9% | [3] 26.4% | [4] 14.3% | [5] 13.3% | [6] 13%

CCNCC1COc2ccccc2O1 (stereo unspecified)
inactive: [1] -0.3% | [2] 3% | [3] -7% | [4] -15.8% | [5] -4.8% | [6] -1%

NC(=O)C(N)CC(=O)O (stereo unspecified)
inactive: [1] 6.15% | [2] -5.9% | [3] -3.1% | [4] -16.1% | [5] 6.5% | [6] 11.1%

O=C(O)c1cc(Br)ccc1[N+](=O)[O-]
inactive: [1] -5.8% | [2] -25.4% | [3] 3.95% | [4] 7.05% | [5] -1.95% | [6] -11%

CCOC(=O)C(C)F (stereo unspecified)
inactive: [1] 6.1% | [2] -26.1% | [3] 1.55% | [4] -1.15% | [5] -8.45% | [6] 3.75%

CC12CC(=O)C3C(CCC4CC(OS(=O)(=O)O)CCC43C)C1CC1OC(=O)C=C12 (stereo unspecified)
inactive: [1] 18.2% | [2] -8.75% | [3] -5.85% | [4] 15.9% | [5] -0.9% | [6] 25.6%

CCN(CC)Cc1cc(C)c(O)c(N=Nc2ccc(-c3ccc(N)c(OC)c3)cc2OC)c1C
inactive: [1] -21.4% | [2] 12.7% | [3] -8.05% | [4] -2.05% | [5] -6.1% | [6] -21.4%

OC1CC2CCCC2CC1O (stereo unspecified)
inactive: [1] -9.45% | [2] -29.7% | [3] -6.95% | [4] 6.35% | [5] -9.65% | [6] -0.75%

C#CCN(N=O)C(=O)NC(CCCCNC(=O)OCc1ccccc1)C(=O)OCc1ccccc1 (stereo unspecified)
inactive: [1] -8.65% | [2] -25.4% | [3] -7.75% | [4] -2.35% | [5] 14.2% | [6] 0.6%

N#C/C(=C\c1ccc(C#N)cc1)C(=O)O
inactive: [1] -16.6% | [2] -3.1% | [3] -30% | [4] 2.75% | [5] -14.4% | [6] 9.55%

COc1ccc(C=Nc2c(O)ccc3ccccc23)cc1OC
inactive: [1] 12.6% | [2] -11.6% | [3] -24.9% | [4] -15.3% | [5] -17.4% | [6] -0.75%

CNC(CCc1ccccc1)C(=O)O (stereo unspecified)
inactive: [1] 1.9% | [2] -1.25% | [3] 8.4% | [4] -7.3% | [5] 4.4% | [6] 2.7%

CN1CCOc2c1cnn(CCO)c2=O
inactive: [1] -52.2% | [2] -15.4% | [3] -22.4% | [4] -10.4% | [5] -4.2% | [6] -7.6%

O=C(O)c1ccc(OCCOc2ccccc2)c(Cl)c1
inactive: [1] 31% | [3] 61.3% | [4] 40.2% | [5] 63.6% | [6] 61%
active: [2] 74.8%

CCCCCC(=O)N1CCCCC1CC (stereo unspecified)
inactive: [1] -8.55% | [2] 7.15% | [3] -19.6% | [4] -10.1% | [5] -25.6% | [6] -28.1%

CNc1nc(C)nc(NC)n1
inactive: [1] -29.9% | [2] -5.1% | [3] -30.4% | [4] -36.2% | [5] 18.4% | [6] -22.9%

O=C(/C=C/c1ccc(O)cc1)OCC1OC(Oc2cc(O)c3c(c2)OC(c2ccc(O)cc2)CC3=O)C(O)C(O)C1O (stereo unspecified)
inactive: [1] 9.35% | [2] -7.45% | [3] 9.6% | [4] -16.1% | [5] 14.3% | [6] 5.1%

Nc1cc2c(cc1Br)-c1ccccc1C2Br (stereo unspecified)
inactive: [1] -6.35% | [2] -10.9% | [3] 3.7% | [4] 10.7% | [5] 1.25% | [6] 2.7%

O=C(/C=C/c1ccccc1)NC1C=Nc2ccc(Cl)cc2NC1=O (stereo unspecified)
inactive: [1] 39% | [2] 53.7% | [3] 38.5% | [4] 23% | [5] 28.2% | [6] 26.2%

O=C1NC2(c3ccccc3)CCCCC2O1 (stereo unspecified)
inactive: [1] -4.95% | [2] -3.05% | [3] -5.95% | [4] 1.95% | [5] -6.35% | [6] -6.6%

C1CCC(C2CCCC2)CC1
inactive: [1] 7.5% | [2] -0.35% | [3] -13% | [4] -32.6% | [5] -17.2% | [6] 4.15%

CCCCN=CC(Cl)(Cl)C(=O)OCC
inactive: [1] -13.2% | [2] -21.6% | [3] -8.35% | [4] 4.05% | [5] -10.9% | [6] -19.7%

CCN(CC)c1ccc(N=C2C=C(C(=O)Nc3ccccc3OC)C(=O)c3ccccc32)c(C)c1
inactive: [1] -24.6% | [2] -28.6% | [3] -12.7% | [4] 5.25% | [5] -2.6% | [6] -16.5%

CCN(CC)C(=O)COc1ccc(Cl)cc1
inactive: [1] 2.05% | [2] -7.75% | [3] -5.55% | [4] -41.7% | [5] -26.6% | [6] -20.7%

CC(C)=CCC1=C(OCC(=O)O)C(=O)c2ccccc2C1=O
inactive: [1] 30.9% | [2] 1.45% | [3] 12.8% | [4] -2.7% | [5] 20.1% | [6] 23.1%

CS(=O)(=O)CC(=O)c1ccc(Br)cc1
inactive: [1] -3.1% | [2] -4.05% | [3] 14.1% | [4] -12.8% | [5] -5.45% | [6] 10.3%

O=C1C2C3C=CC(C2C(=O)N1COP(=O)(O)O)C1C2C(=O)N(COP(=O)(O)O)C(=O)C2C31 (stereo unspecified)
inactive: [1] 2.1% | [2] 0.3% | [3] 0.95% | [4] 19.1% | [5] -11.2% | [6] -14.1%

NC(N)=NOCC(=O)O
inactive: [1] -7.2% | [2] -14.7% | [3] -8.85% | [4] -42.5% | [5] 3.95% | [6] -16.1%

C[n+]1c2ccccc2c(Oc2c3ccccc3[n+](C)c3ccccc23)c2ccccc21
inactive: [1] 3.8% | [2] 11.2% | [3] 31.4% | [4] -15.3% | [5] -4.4% | [6] 0.1%

CC(O)C(NC(=O)C(CCCN)NC(=O)C(CC(O)CN=C(N)N)NC(=O)C(N)CCCN=C(N)N)C(=O)NC(CCCN)C(=O)NC(CC(O)CN=C(N)N)C(=O)NC(Cc1ccc(O)cc1)C(=O)O (stereo unspecified) (H-R[X12][Orn]T[Orn][X12]Y-OH; configuration not given here)
inactive: [1] -0.15% | [2] -19.4% | [3] -4.1% | [4] 15.1% | [5] -15.2% | [6] 2.45%

N#Cc1c(C#N)c(-c2ccccc2)n(-c2ccccc2)c1N
inactive: [1] 10.7% | [2] 12% | [3] -29.7% | [4] -12.8% | [5] -11.2% | [6] -22.1%

O=C1NC(=NC2CCCCC2)C2(CCN(CCCC3(c4ccc(F)cc4)OCCO3)CC2)N1c1ccccc1
inactive: [1] -18.8% | [2] -17.2% | [3] -6.3% | [4] 5% | [5] -5% | [6] -1.45%

c1ccc(CCc2cccnc2)nc1
inactive: [1] 26% | [2] -4.5% | [3] -21.6% | [4] 50% | [5] -6.1% | [6] -1.7%

CCOC(=O)c1c(N)sc2c1C(C(=O)OCC)CCCC2 (stereo unspecified)
inactive: [1] -11.1% | [2] 7.5% | [3] 27.3% | [4] -16.2% | [5] 37.5% | [6] 38.2%
